{
  "source": "the supplement of paper PMC8699584",
  "note": "Where a name gives a salt, the structure may show the parent alone. ± gives the standard deviation of the averaged measurements.",
  "data": [
    {"system": "Molm13", "assay": "cell viability relative to DMSO control (bortezomib = 0%); higher = less growth inhibition", "details": "10 nM; 72 h", "summary_of_the_method": "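Using 384-well plates, a set of 679 approved and investigational compounds was tested once at 10 nM against acute myeloid leukemia cells (1000 cells per well in 50 µL) over 72 h, with the whole screen done in duplicate. Viability readout relied on CellTiter-Glo luminescence measured on an EnVision reader. For each plate, linear regression mapped values between positive-control-treated cells at 0% and DMSO-treated cells at 100%.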", "units": {"cell viability": "%"}, "values": [
      {"smiles": "Cc1cc(N2CCOCC2)ccc1Nc1nc(NC2CCCCC2)c2[nH]cnc2n1", "cell viability": "119 ± 3.6"},
      {"smiles": "O=C1C(Cl)=C(NCCN2CCOCC2)C(=O)c2ncccc21", "cell viability": "111 ± 23"},
      {"smiles": "CC(C)n1nc(-c2ccc3oc(N)nc3c2)c2c(N)ncnc21", "cell viability": "89.4 ± 12"},
      {"smiles": "CN1CCC(CNc2ccc3ncc(-c4cccc(OC(F)(F)F)c4)n3n2)CC1", "note": "[SGI-1776 free base]", "cell viability": "92.3 ± 5.5"},
      {"smiles": "CC1(C)CNc2cc(NC(=O)c3cccnc3NCc3ccncc3)ccc21", "note": "[Motesanib Diphosphate (AMG-706)]", "cell viability": "89.2 ± 9.9"},
      {"smiles": "C=CC(=O)Nc1cc(Nc2nccc(-c3c[nH]c4ccccc34)n2)c(OC)cc1N(C)CCN(C)C", "cell viability": "104 ± 7.9"},
      {"smiles": "C#Cc1cccc(Nc2ncnc3cc(OC)c(OCCCCCCC(=O)NO)cc23)c1", "cell viability": "105 ± 10"},
      {"smiles": "COc1c(C)c(C(=O)c2ccc(N)c(C(=O)O)c2)n2ccccc12", "cell viability": "107 ± 23"},
      {"smiles": "COc1cc2ncnc(Nc3ccc(F)c(Cl)c3)c2cc1NC(=O)/C=C/CN1CCCCC1", "cell viability": "104 ± 3.3"},
      {"smiles": "O=c1cc(-c2ccc(O)cc2)oc2cc(O)cc(O)c12", "note": "[Apigenin]", "cell viability": "86.9 ± 19"},
      {"smiles": "Cc1cc(N)c2ccccc2[n+]1CCCCCCCCCC[n+]1c(C)cc(N)c2ccccc21", "note": "[Dequalinium chloride]", "cell viability": "92.3 ± 15"},
      {"smiles": "NC(=O)c1ccc(-c2nc(-c3ccccn3)c(-c3ccc4c(c3)OCO4)[nH]2)cc1", "cell viability": "105 ± 16"},
      {"smiles": "Nc1ccn([C@@H]2O[C@H](CO)[C@@H](O)C2(F)F)c(=O)n1", "note": "[Gemcitabine]", "cell viability": "-0.99 ± 5.6"},
      {"smiles": "CCCCOc1c(C(=O)c2c(F)cc(C)cc2F)c[nH]c2nncc1-2", "cell viability": "112 ± 1.9"},
      {"smiles": "CNC(=O)c1ccccc1Nc1nc(Nc2ccc(N3CCNCC3)cc2)ncc1Cl", "cell viability": "17.4 ± 13"},
      {"smiles": "Cc1c(Cn2c(C)nc3c(C(=O)O)cc(N4CCOCC4)cc32)cccc1C(F)(F)F", "cell viability": "102 ± 5.3"},
      {"smiles": "CN(C)CCN(C)C(=O)c1ccc(NC(=O)Nc2ccc(-c3nc(N4CCOCC4)c4ccn(CC(F)(F)F)c4n3)cc2)cc1", "cell viability": "87.9 ± 21"},
      {"smiles": "CC(C)(C)c1cc(NC(=O)Nc2ccc(-c3cn4c(n3)sc3cc(OCCN5CCOCC5)ccc34)cc2)no1", "note": "[Quizartinib (AC220)]", "cell viability": "9.37 ± 9.1"},
      {"smiles": "CC(C)(C)c1nc(-c2cccc(NS(=O)(=O)c3c(F)cccc3F)c2F)c(-c2ccnc(N)n2)s1", "cell viability": "98.4 ± 6.6"},
      {"smiles": "Cc1ccc(NC(=O)c2ccc(CN3CCN(C)CC3)cc2)cc1Nc1nccc(-c2cccnc2)n1", "note": "[Imatinib Mesylate (STI571)]", "cell viability": "105 ± 13"},
      {"smiles": "CN(C)S(=O)(=O)c1ccc2c(c1)/C(=C/c1cc3c([nH]1)CCCC3)C(=O)N2", "cell viability": "113 ± 3.4"},
      {"smiles": "COc1cc(-c2cc(-c3ccc(N4CCNCC4)cc3)cnc2C)cc(OC)c1OC", "cell viability": "111 ± 5.7"},
      {"smiles": "CNS(=O)(=O)c1ccccc1Nc1nc(Nc2ccc(N3CCN(C)CC3)cc2OC)ncc1Cl", "note": "[ALK inhibitor 2]", "cell viability": "98.9 ± 20"},
      {"smiles": "Cn1cc(C2=C(c3cn(CCCN)c4ccccc34)C(=O)NC2=O)c2ccccc21", "note": "[Bisindolylmaleimide VIII (acetate)]", "cell viability": "111 ± 18"},
      {"smiles": "O=C(NC(NC(=S)Nc1ccc(F)c([N+](=O)[O-])c1)C(Cl)(Cl)Cl)C(c1ccccc1)c1ccccc1", "note": "(stereo not given)", "cell viability": "109 ± 8.2"},
      {"smiles": "Cc1nc(Nc2ncc(C(=O)Nc3c(C)cccc3Cl)s2)cc(N2CCN(CCO)CC2)n1", "note": "[Dasatinib monohydrate]", "cell viability": "80.8 ± 25"},
      {"smiles": "COc1cc2c(Oc3ccc(NC(=O)C4(C(=O)Nc5ccc(F)cc5)CC4)cc3F)ccnc2cc1OCCCN1CCOCC1", "cell viability": "14.3 ± 2.5"},
      {"smiles": "Nc1ncnc2c1c(I)cn2[C@@H]1O[C@H](CO)[C@@H](O)[C@H]1O", "note": "[5-Iodotubercidin]", "cell viability": "92.65 ± 0.91"},
      {"smiles": "CS(=O)(=O)N1CCN(Cc2cc3nc(-c4cccc5[nH]ncc45)nc(N4CCOCC4)c3s2)CC1", "cell viability": "89.9 ± 12"},
      {"smiles": "COc1cc2c(Oc3ccc4[nH]c(C)cc4c3F)ncnc2cc1OCCCN1CCCC1", "note": "[Cediranib (AZD2171)]", "cell viability": "107 ± 23"},
      {"smiles": "CN(C)CCOc1ccc(-c2nc(-c3ccncc3)c(-c3ccc4c(c3)CC/C4=N\\O)[nH]2)cc1", "cell viability": "103 ± 23"},
      {"smiles": "COCCN1CCN(Cc2ccc(-c3n[nH]c4c3C(=O)c3c(NC(=O)NN5CCOCC5)cccc3-4)cc2)CC1", "cell viability": "70.99 ± 0.17"},
      {"smiles": "COc1cc2ncnc(Nc3ccc(O)c(Br)c3)c2cc1OC", "cell viability": "95.4 ± 24"},
      {"smiles": "CO[C@@H]1[C@H](N(C)C(=O)c2ccccc2)C[C@H]2O[C@]1(C)n1c3ccccc3c3c4c(c5c6ccccc6n2c5c31)C(=O)NC4", "note": "[PKC-412(Midostaurin)]", "cell viability": "95.04 ± 0.94"},
      {"smiles": "CCCCCCCCCCCCC/C=C/[C@@H](O)[C@H](CO)N(C)C", "note": "[N,N-Dimethylsphingosine]", "cell viability": "108 ± 20"},
      {"smiles": "CCCCCCCCCCCCCCCCOP(=O)([O-])OCC[N+](C)(C)C", "note": "[Miltefosine]", "cell viability": "76.2 ± 20"},
      {"smiles": "COc1cc(OC2CCN(C)CC2)ccc1Nc1ncc2c(n1)n(C1CCCC1)c(=O)n2C", "cell viability": "107 ± 7.8"},
      {"smiles": "Cc1c(F)cc(C(=O)NC2CC2)cc1-c1ccc(C(=O)NCC(C)(C)C)cn1", "cell viability": "92.1 ± 8"},
      {"smiles": "CCOc1cc(C(=O)N2CCC(N3CCN(C)CC3)CC2)ccc1Nc1ncc2c(n1)N(C1CCCC1)c1ccccc1C(=O)N2C", "cell viability": "111 ± 7.2"},
      {"smiles": "N#Cc1cccc(-c2c[nH]c3ncnc(N4CCOCC4)c23)c1", "cell viability": "109 ± 23"}
    ]}
  ]
}
